# Test system: RARb homodimer (NR concentration 270 nM)
# Assay: PBM binding z-score (relative to random genomic background probes); higher = stronger binding; sequences stand for … in GC…GCGATTGACAGCGTAGAATGAAGG
# In short: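 Antibodies against each partner of ligand-free nuclear receptor dimers (one per run) detected binding on custom Agilent 4×180K protein-binding microarrays after 1 h incubation. The double-stranded probes had 34-nt variable regions carrying direct-repeat seeds, single-nucleotide variants, half-site ablations and random human genomic background sequences. Binding z-scores, from regression-normalized fluorescence, use the random background probes as reference.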
row,Sequence,PBM binding z-score
1,TCTCGGAGGACACGAAAGGCCAGAGCTCGACATC,1.53
2,TGTCAAAGTTCAAAGGTAACGGAAGTATCCACAC,3.76
3,GCTGCTAGATCAGGTTGGTCAGCTAACGGGTACG,-0.151
4,TCATATAGGTAAATCCTAGGTGAAAGTCCGATCT,0.18
5,GCTTACGGGTCAAAGGCTATAGCATGAATAGAAT,2.54
6,TCAAGTAGGTTAGGGGCATTCAGAATGGCGTCGA,1.23
7,ATCTCAAGGTAACAAGTTCAGTGAAAGAGAGGAC,2.19
8,CCGACTGGGGCAGAAAGGTTACTATACCATCCGG,1.91
9,CTCGAAAGGTCGTGCTCAGGTGCGTATACCAAAC,2.4
10,CCGACTGGGGCATAAGGGTACCATAAGCCAGCCC,0.3
11,TGTCAAAGTTGAAAGGTAACGTAAGTATCCACAC,1.36
12,TCGAGTAGGTAAGGGGCATTCAGAATGGCGTCGA,0.551
13,CCTACTGGGCCATTCAGAGGTCATTGGTCATATG,4.14
14,CAAACTAGGTCAAAGTCAAAGTCGGTTTGTGCCA,3.06
15,CAAACTAGGTCAAGAGGTCAACGTCCGCTTCCCG,5.63
16,CATACAGGGTCAGCTAGGCCAGAGTCGGGACGGC,3.18
17,GCTTGTATATCAAGGTTAAGAAAGACTAAGCTAA,0.176
18,ATATGTAGGTTAGCGGGTCATTCAGTTTGCGCAT,2.65
19,CGTCCAAGGTCGATGCTAGGTCAGTGAAAGCATT,3.05
20,GCAGACAGGTGAAACGCAGGTTACTCAGGGTGGC,0.785

row,Sequence,PBM binding z-score
1,CGTCCAAGGTCATAGTAGGTCAGTGAAGACAGAT,4.63
2,ATCTCTAGGTAAGACTCAGTTCTGTGAAGAACGC,0.00747
3,TCTCCTAGGTCAACGATGGTCAGCTAATCTGCTA,3.61
4,GGAATGAGGGCATTCGAGTTGATAGCATGGCGAT,0.662
5,GGAACGAGGGCAAGTTGAGAGCAGAGTTTGATGG,1.58
6,TCTTGTAAATCAACAGGAGGTTAAGAAAGATCGA,0.787
7,CTACCAAGGTGAACAAGATCGTTGATTACTATTC,0.653
8,ATCTGTAGGTAACAAGTTCAGTGAAAGAGAGGAC,2.16
9,CCGAGCAGGTTATGGGGCATTCAGGCAACGGTGA,1.03
10,GGAACGTGGGCAAGTTGATAGCAGAGTTTGATGG,-0.282
11,TCGGGTAGGTTAGGGGCATTCAGAATGGCGTCGA,1.88
12,ACTGGGAGGACAAAGGTCAGAGCTACGCCAGTGA,4.78
13,CGTCCAAGGTCTATGCTAGGTCAGTGAAAGCATT,2.43
14,TCGAGAAGGTTACCAATGGGGCATTCAGCTTTCT,1.48
15,GCATATAGGTAATACAAGCTGAAAGTCCGATTGT,-0.29
16,TCTTGTAGATCAACAAGAGGTTAAGAAAGATCGA,0.756
17,ACTAGCAGGCCATGGGTCACTCAAGATTAGTCCG,2.1
18,CGAACTAGGTAAGAACAGGACAGTGAAGGATGAT,-0.183
19,ACTAGTTCGTCAGCTGAGGTCACACACAATTCGG,4.27
20,TAGCCTGGGTCATTGGGCCAGTATAGTACGCATC,2.47

# — the supplement of paper PMC6555819
